ASK1 primary – ASK1 kinase inhibitors, primary screen, biochemical, AlphaScreen; AID 1159602, 2016; Mitogen-activated protein kinase kinase kinase 5 (Homo sapiens), Q99683; actives 0.99% (n = 22,000); AlphaScreen MKK6 phosphorylation by ASK1, luminescence; inhibition, % at 7.44 µM; in the data active means inhibition above about 35%
ULK1 inh – ULK1 kinase inhibitors, primary screen, biochemical, AlphaScreen. inhibition, % at 5.96 µM. AlphaScreen Atg13 phosphorylation by ULK1, luminescence. actives 1.9% (n = 30,000). AID 1259251, 2017. Serine/threonine-protein kinase ULK1 (Homo sapiens), O75385; in the data active means inhibition above about 43%
Target sequence (O75385 whole entry, looked up): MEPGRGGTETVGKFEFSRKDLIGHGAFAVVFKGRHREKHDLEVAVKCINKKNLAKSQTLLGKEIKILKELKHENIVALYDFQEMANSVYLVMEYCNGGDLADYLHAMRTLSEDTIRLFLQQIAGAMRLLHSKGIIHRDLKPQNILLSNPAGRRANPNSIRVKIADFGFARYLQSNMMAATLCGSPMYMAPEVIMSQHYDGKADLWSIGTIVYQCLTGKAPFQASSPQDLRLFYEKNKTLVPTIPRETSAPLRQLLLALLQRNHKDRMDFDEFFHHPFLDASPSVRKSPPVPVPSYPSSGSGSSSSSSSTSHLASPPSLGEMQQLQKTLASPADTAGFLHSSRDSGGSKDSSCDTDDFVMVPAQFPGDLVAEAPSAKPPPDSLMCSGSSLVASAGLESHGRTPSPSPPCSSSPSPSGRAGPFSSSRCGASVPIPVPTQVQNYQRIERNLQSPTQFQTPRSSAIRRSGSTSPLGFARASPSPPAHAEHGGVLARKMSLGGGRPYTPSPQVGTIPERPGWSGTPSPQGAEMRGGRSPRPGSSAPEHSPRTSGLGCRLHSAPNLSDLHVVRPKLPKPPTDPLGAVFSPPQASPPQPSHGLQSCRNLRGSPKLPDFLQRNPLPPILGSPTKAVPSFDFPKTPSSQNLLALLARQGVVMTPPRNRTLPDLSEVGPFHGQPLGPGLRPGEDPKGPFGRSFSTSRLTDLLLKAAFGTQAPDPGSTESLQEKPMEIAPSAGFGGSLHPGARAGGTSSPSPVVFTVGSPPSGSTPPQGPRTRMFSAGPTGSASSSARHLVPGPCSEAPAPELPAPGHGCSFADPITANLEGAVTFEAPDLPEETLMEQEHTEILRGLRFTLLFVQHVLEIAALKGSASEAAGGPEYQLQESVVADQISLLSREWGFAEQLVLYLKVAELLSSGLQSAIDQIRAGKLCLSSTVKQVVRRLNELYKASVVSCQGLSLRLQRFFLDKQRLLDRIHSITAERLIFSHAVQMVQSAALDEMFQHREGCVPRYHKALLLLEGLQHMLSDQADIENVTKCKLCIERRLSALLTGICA
Numbers stand for hits; . = inactive; / = not tested or not shown. This is a sample that favours compounds with a hit; in the whole collection about 2.4% have one here.

SMILES | ASK1 primary | ULK1 inh
NC(=O)COC(=O)c1ccccc1Nc1cccc(C(F)(F)F)c1 | / | .
Cn1nnc(-c2ccc(Nc3nccc(-c4ccc(N5CCC(O)CC5)c(C#N)c4)n3)cc2)n1 | . | .
c1ccc(Nc2ccnc(Nc3ccncc3)n2)cc1 | . | .
CC(=O)Nc1ccc(Nc2nc(Nc3cnccn3)nc3c2ncn3C(C)C)cc1 | . | 61
COc1cc(Nc2ncc(C)c(NCCOc3ccccc3)n2)cc(OC)c1OC | . | 63
CNC(=O)c1cnccc1Nc1cc(Nc2ccc3c(c2)CC(=O)N3)ncc1C(F)(F)F | . | .
CN1CCN(c2ccc(-c3cccc(C(=O)NC4CC4)n3)cc2)CC1 | . | .
c1nc2nc(N3CCC(N4CCOCC4)CC3)nc(Nc3ccc4c(c3)OCO4)c2[nH]1 | . | .
COc1nc(NCCCN2CCCC2=O)nc(Nc2cccnc2)n1 | . | .
CC(C)n1cnc2c(Nc3ccccc3)nc(Nc3ccccn3)nc21 | . | 49
Cc1ncn(-c2ccc(Nc3nccc(-c4ccc(S(C)(=O)=O)cc4)n3)cc2)n1 | . | .
O=C(NCCO)C1CCN(c2ccc(N3CCCC3CO)nn2)CC1 (stereo unspecified) | . | .
O=C(O)CCCCCCCCCCCCCCc1ccc(I)cc1 | / | .
COc1cc(Nc2cc(Nc3ccncc3)ncn2)cc(OC)c1OC | . | 62
c1ccc(CNc2ccnc(Nc3ccccc3)n2)cc1 | . | .
CCCN(CCC)C(=O)c1ccc(OCC)cc1 | / | .
CCOC(=O)CN1CCN(c2ccc(Cl)cc2)CC1 | / | .
Cn1nccc1Nc1ncc(C(=O)Nc2ccc(N3CCOCC3)cc2)s1 | . | .
CCCNc1nc(Nc2ccc(N3CCOCC3)cc2)ncc1C | . | .
CCNc1nc(Nc2ccc(N3CCOCC3)cc2)c2ncn(C(C)C)c2n1 | . | .
CNC(=O)c1ccccc1Nc1cc(NC(=O)C(C)(C)c2ccccc2)ncc1C(F)(F)F | . | .
O=C(NC1CC1)c1cc(N2CCN(c3ccccn3)CC2)nc2ccccc12 | . | .
Cc1ncn(-c2ccc(Nc3nccc(-c4ccc(N5CCC(O)CC5)nc4)n3)cc2)n1 | . | 46
CN(C)[C@@H]1C(=O)C(C(=O)NCN2CCCC2)=C(O)[C@@]2(O)C(=O)C3=C(O)c4c(O)cccc4[C@@](C)(O)C3CC12 (stereo partly specified) | / | .
CCN(CC)C(=O)C1CCCN(c2cc(C(=O)Nc3ccc(N4CCOCC4)cc3)ccn2)C1 (stereo unspecified) | . | 60
SMILES | ASK1 primary | ULK1 inh
CNC(=O)c1cc(F)ccc1Nc1cc(Nc2cccc(OC)c2)ncc1C(F)(F)F | . | 84
CC(=O)Nc1ccc(Nc2nc(Nc3ccc4ncccc4c3)nc3c2ncn3C(C)C)cc1 | . | .
CNC(=O)c1ccccc1Nc1cc(NC(=O)Cc2ccc(F)cc2)ncc1C(F)(F)F | . | 57
O=C(Cc1cn(-c2ccc(Nc3cnccn3)nn2)c2ccccc12)NC1CCN(Cc2ccccc2)CC1 | . | .
O=C(NCCN1CCOCC1)c1cc(N2CCN(c3ccccn3)CC2)nc2ccccc12 | . | .
CC(C)(C)NC(=O)N1CCCN(c2ccc(S(C)(=O)=O)cc2F)CC1 | / | .
CN1CCc2cccc3c2[C@H]1Cc1ccc(O)c(O)c1-3 | / | 46
Cn1nccc1Nc1cccc(C(=O)Nc2ccc(N3CCOCC3)cc2)n1 | . | 45
Cc1cc(NC2CC2)nc(Nc2ccc(N3CCOCC3)cc2)n1 | . | .
CN(C)S(=O)(=O)c1ccc(C#N)c(/C=C/C(N)=O)c1 | / | .
Cc1cnc(Nc2ccncc2)nc1NCCOc1ccccc1 | . | 50
CCCCC(CC)COC(=O)CC(C(=O)OCC(CC)CCCC)S(=O)(=O)O (stereo unspecified) | / | 54
CNC(=O)c1ccccc1Nc1cc(Nc2ccc(N3CCC(N(C)C)C3)cc2OC)ncc1C#N (stereo unspecified) | . | 91
COc1cc2nc(Nc3ccc4ncccc4c3)nc(Nc3ccc(N4CCOCC4)cc3)c2cc1OC | . | .
O=C(NCCN1CCOCC1)c1cccc(Nc2ccc3ncccc3c2)n1 | . | .
CC(=O)Nc1ccc(Nc2cc(Nc3ccncc3)ncn2)cc1 | . | 79
Cc1ncn(-c2ccc(Nc3nccc(-c4ccc(C#N)c(N5CCC(O)CC5)c4)n3)cc2)n1 | . | .
O=C1CCCN1CCCNc1nc(Nc2cccnc2)nc2c1ncn2C1CCCCC1 | . | .
COc1nc(NC2CC2)nc(-c2c(C)noc2C)n1 | . | .
NC(=O)c1ccccc1Nc1nc(Nc2ccc(N3CCOCC3)c(Cl)c2)ncc1Cl | . | 80
O=C(Nc1ccc2c(c1)OCO2)c1cnc(NCc2cccnc2)s1 | . | .
Cc1ccc(-c2ncn(-c3ccc(Nc4cc(-c5cnn(C)c5)c(Cl)cn4)cc3)n2)cn1 | . | .
Cc1cc(Nc2ccc(N3CCOCC3)cc2)nc(N2CCN(Cc3ccc4c(c3)OCO4)CC2)n1 | 43 | .
CC(C)n1c(N2CCC(N3CCOCC3)CC2)nc2c(Nc3ccc(N4CCOCC4)cc3)ncnc21 | . | .
O=C(O)c1cc(N2C(=O)C3CC=CCC3C2=O)ccc1N1CCOCC1 (stereo unspecified) | / | .
SMILES | ASK1 primary | ULK1 inh
COc1cc2nc(-c3cccc(C(C)=O)c3)nc(Nc3cc(OC)c(OC)c(OC)c3)c2cc1OC | . | .
COc1cc(Nc2ncc(C)c(Nc3ccccc3)n2)cc(OC)c1OC | . | 73
N[C@@H](Cc1ccc(Br)cc1)C(=O)N1CC[C@H](C(=O)Nc2ccc3[nH]ncc3c2)C1 | . | .
N[C@H](C(=O)O)[C@H](O)c1ccc(O)c(O)c1 | / | 89
CS(=O)(=O)Nc1ccc(-c2ccnc(Nc3ccc(N4CCOC4=O)cc3)n2)cc1 | . | 70
Cc1cnc(Nc2ccc(N3CCNCC3)cc2)cc1Nc1ccccc1C(N)=O | . | 94
O=C1CCCN1CCn1cnc2c(Nc3ccc(N4CCOCC4)cc3)nc(N3CCN(Cc4ccc5c(c4)OCO5)CC3)nc21 | . | .
COc1ccc2c(c1)C[C@H](C(=O)Nc1ccc(-c3cn[nH]c3)cc1OCCN(C)C)CO2 | . | .
O=S(=O)(O)c1ccccc1O | / | .
NC(=O)c1ccc(-c2cc(NCc3ccccc3)nc(N)n2)cc1 | . | .
CNC(=O)c1ccccc1Nc1cc(Nc2ccc(N3CCN(C)CC3)cc2OC)ncc1C(F)(F)F | . | 91
CC(=O)Nc1ccc(Nc2nc(Nc3ccncn3)nc3c2ncn3C(C)C)cc1 | . | 55
O=C(Cc1ccc2c(c1)OCO2)Nc1cc(Nc2ccccc2-c2nn[nH]n2)c(C(F)(F)F)cn1 | . | .
Cc1nc(NCCCn2ccnc2)cc(-c2ccncc2)n1 | / | .
COc1cc2nc(N3CCN(c4ccccn4)CC3)nc(Nc3ccc(NC(C)=O)cc3)c2cc1OC | . | .
NC(=O)c1ccccc1Nc1nc(Nc2ccc(Cl)cc2)ncc1Cl | . | .
COc1ccc(-c2cccc(C(=O)NCc3ccccc3)n2)cc1 | . | .
CCCN1CCC2(CC1)NC(=O)N(CC(=O)NCCc1ccc(OC)c(OC)c1)C2=O | / | .
Cn1c(Nc2nc(NCCc3ccc(O)cc3)c3ncn(C4CCCCC4)c3n2)nc2ccccc21 | . | 44

Compound activity (PubChem BioAssay)
